# According to PubChem BioAssay AID1272365 (Small Molecule Screening Facility, UW Madison, 2018):
# Several values for one entry are separate records, joined by “and”; a condition that tells them apart may be missing. Equal values may be shown once. Out of some 430,000 compounds screened, about 2,600 (0.6%) were called active. Only a selection was taken, and actives are over-represented in it overall. Values without a mark were called inactive. Rule as the data show it: active = inhibition mostly above about 37% (no sharp cut-off); inactive = mostly below about 20%.
# Test system: PriA–SSB C-terminal tail interaction (Klebsiella pneumoniae)
# Assay: inhibitors of Klebsiella pneumoniae PriA binding to SSB C-terminal tail, primary screen, biochemical, AlphaScreen (AID 1272365);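 as to inhibition: plate controls were negative control peptide for no effect and reference peptide for full effect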
# Conditions: AlphaScreen SSBct-PriA binding, biotinylated peptide; at 33 µM, hits give high values
row,Structure (SMILES),inhibition
1,O=[N+]([O-])c1cc(C(F)(F)F)ccc1NCCc1ccncc1,-11.2%
2,CCCN1CCCc2cc(CCNC(=O)CCC3CCCC3)ccc21,63% (active)
3,CC1=NN(CCN2CCN(c3ccc(F)cc3)CC2)c2nc3c(c(=O)n(C)c(=O)n3C)n2C1,6% and -7%
4,Cn1nc2cc(Br)ccc2c1C(=O)N1CCc2ncncc2C1,1%
5,CCOc1ccccc1C(=O)N1CCN(c2ccc(-c3ccccn3)nn2)CC1,100% (active)
6,O=C(O)c1cc(Br)cs1,-5%
7,COc1cccc(NC(=O)c2nn(-c3ccc(OC)cc3OC)c(=O)c3ccccc23)c1,-7.71%
8,O=C(Nc1nncs1)c1ccccn1,98% (active)
9,Cc1cc(-c2nnc(NC(=O)C(c3ccccc3)c3ccccc3)o2)n(C)n1,61% (active)
10,COc1cc2nc(N(CCN(C)C)C(=O)c3ccc(S(=O)(=O)N(C)Cc4ccccc4)cc3)sc2cc1OC,24%
11,CCCOc1ccc(-c2nc(C#N)c(N3CCCCC3)o2)cc1,90% (active)
12,O=C(O)CNC(=O)CN1C(=O)S/C(=C\C=C\c2ccccc2)C1=O,-12%
13,NC(=NOC(=O)c1ccc(=O)n(Cc2ccccc2)c1)c1ccccn1,3.95%
14,Cn1c(Nc2ccccc2)cc(=O)n(C)c1=O,43.6% (active)
15,COc1ccc(/C=N\N=C2\NC(=O)C(CC(=O)NC(N)=O)S2)c(C(=O)O)c1OC (stereo not drawn),-10%
16,CCCCCCCCn1c(NS(=O)(=O)c2ccc(Cl)cc2)c(S(=O)(=O)c2ccccc2)c2nc3ccccc3nc21,49.6%
17,Cc1cc2cc3c(N)[nH]nc3nc2cc1C,-6.78%
18,O=C(Oc1ccc(C(=S)N2CCOCC2)cc1)c1ccc(F)cc1,-4.78%
19,CCOc1ccc2nc(N(Cc3ccncc3)C(=O)Cc3ccc(F)cc3)sc2c1,13%
20,COc1ccc(N2CCn3c(SCC(=O)Nc4ccc(OC)cc4OC)nnc32)cc1,-12%
21,Cc1cc([N+](=O)[O-])c(NC2CCCCC2)c([N+](=O)[O-])c1,80.5% (active)
22,Cc1cc(C)c(C#N)c(SCCC(=O)NCCc2ccccc2)n1,0%
23,CCCCOc1ccc(C(=O)Nc2ccc3c(c2)C(=O)N(C)C3=O)cc1,-4%
24,COc1ccc(-c2noc(CN3N=NC4C(=O)N(c5ccc(C)c(F)c5)C(=O)C43)n2)c(OC)c1 (stereo not drawn),6%
25,CC(=O)N1N=C(c2ccncc2)OC1(Cc1ccccc1)Cc1ccccc1,-8.22%

row,Structure (SMILES),inhibition
1,Cc1cc(NC(=O)C(C)(C)Oc2ccc(Cl)cc2)n(-c2nc3c(c(=O)[nH]2)CCC3)n1,-1%
2,COc1ccc(OC)c(NC(=S)NCc2ccc3c(c2)cc(C)n3C)c1,81.2% (active)
3,Brc1ccc(-c2nn[nH]n2)cc1,-6.63%
4,O=C(COc1ccccc1)N1CCN(c2ccc(-c3ccco3)nn2)CC1,-12%
5,NC(=O)c1ccccc1NC(=O)c1cccn(Cc2cccc(F)c2)c1=O,4%
6,c1ccc(OCc2nc(-c3ccccn3)n[nH]2)cc1,104% (active)
7,Cc1ccc(NC(=O)C(=O)NCC(c2ccc(F)cc2)N2CCN(C)CC2)cc1Cl (stereo not drawn),-4%
8,O=C(CN1C(=O)C2C3C=CC(C3)C2C1=O)Nc1nc(-c2ccccn2)cs1 (stereo not drawn),84.8% (active)
9,O=C(c1ccccc1)c1sc(NC(=O)c2cc(-c3ccccc3)nc3ccccc23)nc1-c1ccccc1,10%
10,Cn1c(-c2ccc(F)cc2)cnc1SCC(=O)NNC(=O)Cc1ccccc1,-3.92%
11,Cc1ccc2c(c1)C1CN(C)CCC1N2C(=O)c1ccccc1NS(=O)(=O)c1ccc(F)cc1C (stereo not drawn),-3.86%
12,Cc1ccc(C=NNC(=O)c2cccc(S(=O)(=O)Nc3cccc(Cl)c3)c2)o1,-6.77%
13,Cc1cc(C)n(-c2nc(O)cc(=O)[nH]2)n1,5.59%
14,O=C(Cc1cc(-c2ccc3c(c2)OCO3)on1)Nc1ccc(OC(F)(F)F)cc1,1%
15,COc1ccc(OC)c(Nc2nc(CC(=O)N3CCN(c4ncccn4)CC3)cs2)c1,19% (active)
16,Cc1cc(-c2csc(Nc3ccccn3)n2)c(C)o1,2%
17,CN(C)CCN(C(=O)c1cc2cc([N+](=O)[O-])ccc2s1)c1nc2cc3c(cc2s1)OCO3,28%
18,O=C(c1cc(Cl)cc(Cl)c1)N1CCC(=O)N(C(COCc2ccccc2)Cc2ccccc2)CC1 (stereo not drawn),44.6% (active)
19,COCCCNC(=O)C(=O)Nc1ccc(Cl)cn1,-18%
20,COc1cc(OC)c(OC)cc1/C=C1/C(=O)NC(=N)N1C,-14.1%
21,CC1CN(S(=O)(=O)c2ccc(C(=O)N(CCN(C)C)c3nc4cc5c(cc4s3)OCCO5)cc2)CC(C)O1 (stereo not drawn),15%
22,C=CC(=O)Nc1ccc(Nc2ccnc(Nc3ccc(N4CCN(C)CC4)cc3)n2)cc1,56.7% (active)
23,COC(=O)N1CCc2c(sc(NC(=O)c3cccc(N4C(=O)CCC4=O)c3)c2C#N)C1,-11%
24,Cc1ccc(Cn2cc(C(=O)NN)c(=O)c3ccc(F)cc32)cc1,-0.06%
25,Cc1cc(N2CCC(NC(=O)c3ccc4ncsc4c3)CC2)n[nH]1,-7%

row,Structure (SMILES),inhibition
1,Cc1ccc2nc(C(=O)O)cc(Nc3ccc(C)c(C)c3)c2c1,-5%
2,CC(C)NC(=O)c1ccc(Sc2ccccc2)c([N+](=O)[O-])c1,-10.4%
3,CS(=O)(=O)N1CCC(CNC(=O)c2ccc(OC(F)(F)F)cc2)CC1,-25%
4,CC(=NC1CCN(Cc2ccccc2)CC1)c1c(O)[nH]c(=O)[nH]c1=O,-3%
5,COc1cccc2sc(N(CCCN(C)C)C(=O)c3ccc(F)cc3)nc12,-18%
6,Cc1cccc(N=C2NN=C(c3c[nH]c4ccccc34)CS2)c1,48.7% (active)
7,CS(=O)(=O)c1ccc(-c2ccc(NS(=O)(=O)c3ccc4c(c3)CCCC4)cc2)nn1,-11%
8,Oc1c(CN2CCCC2)cc(Cl)c2cccnc12,103%
9,CN1CCCc2cc(CCNC(=O)C(=O)Nc3ccc4c(c3)OCCO4)ccc21,-11%
10,c1ccc(-c2nc(-c3cnccn3)n[nH]2)nc1,125% (active)
11,Cc1oc2ccc(OCc3ccccc3)cc2c1C(=O)NCc1ccco1,-4%
12,CCN(CC)CCOc1ccc2c(c1)C(=NNC(=O)c1ccccn1)c1cc(OCCN(CC)CC)ccc1-2,42.9% (active)
13,CC1CCN(c2ccc(C(=O)Nc3nnc(C4CC4)s3)cc2[N+](=O)[O-])CC1,-10.1%
14,CN1CCCc2cc(CCNC(=O)c3ccc(Br)cc3)ccc21,18% and -16%
15,COc1ccc(C(=O)Nc2ccc(S(C)(=O)=O)cc2)cc1,-8%
16,Cc1cccc(CCNS(=O)(=O)c2ccc3c(c2)NC(=O)CO3)c1,1.31%
17,CCCCOC(=O)NCN1C(=O)C2C3C=CC(C3)C2C1=O (stereo not drawn),9.26%
18,COc1ccc(NC(=O)NCc2ccc3c(c2)OCO3)c(OC)c1,-0.59%
19,O=C1CCC(C(=O)Nc2nc(CC(=O)N3CCN(c4ccccn4)CC3)cs2)N1 (stereo not drawn),8%
20,O=[N+]([O-])c1ccccc1NCc1ccccc1Cl,-2.79%
21,O=C(c1ccccc1)c1ccccc1C(=O)N1CCC(Oc2ncccc2Cl)CC1,6%
22,CCOc1ccccc1C(=O)N1CCC(Oc2cccc(C)n2)CC1,-8%
23,Cc1c(C(=O)O)cccc1-c1ccc(C=NNc2ccc(Br)cc2)o1,0.6%
24,Cc1ccc2cc(C)c(N3CCC(C)CC3)nc2c1,-34.6%
25,c1ccc(Cc2nnc(-c3ccc4c(c3)OCCO4)o2)cc1,-10%

row,Structure (SMILES),inhibition
1,O=C(Nc1nc(CCC(=O)N2CCN(c3ncccn3)CC2)cs1)NC1CCCCC1,-9%
2,O=C(NCc1ccc2c(c1)OCO2)c1csc(Nc2ccccc2)n1,0% (active)
3,O=C(C[C@H]1C/C=C/CCCC(=O)OC[C@H]2CCCN2C1=O)NCCO,-5.28%
4,Cc1ccc(-c2csc(NC(=O)[C@H](C(C)C)N3C(=O)c4ccccc4C3=O)n2)cc1,-1%
5,CCCCOCCCn1c(NS(=O)(=O)c2ccccc2)c(S(=O)(=O)c2ccc(C)cc2)c2nc3ccccc3nc21,67.3% (active)
6,N#CCSc1ncc(-c2ccc(Br)cc2)n1-c1ccc(F)cc1,7%
7,COc1ccc(OCC(=O)NN=C(C)CC(=O)Nc2ccc(OC)cc2[N+](=O)[O-])cc1,-8.04%
8,CCn1cc(NC(=O)N2CCCc3ccccc32)c2ccccc21,2%
9,Cc1ccc(Cl)cc1-n1ccn(CC#N)c(=O)c1=O,-5%
10,O=C(NCc1ccco1)C(=O)Nc1c2c(nn1-c1ccc(F)cc1)CSC2,-7%
11,CC(=O)c1sc(NC(=O)COc2ccc(Cl)cc2)nc1C,-10%
12,O=C(NCc1cccnc1-c1cccs1)c1ccccn1,-5%
13,CC(C)Sc1ccc(C(=O)Nc2nc(-c3ccccn3)cs2)cc1,50.6%
14,COc1ccc(C(=O)CC(SCCO)c2ccc(F)cc2)cc1OC (stereo not drawn),-1%
15,O=C(Nc1cnc(-n2ccnc2)nc1)c1ccccc1Cl,-6%
16,CC(=NNC(=O)c1c(Cl)c(C)nn1C)c1cccc(NC(=O)C2CCCC2)c1,2.34%
17,CC(NC(=O)c1ccco1)C(=O)Nc1nc(-c2ccccn2)cs1 (stereo not drawn),74.4% (active)
18,O=C(Cn1nc(-c2ccc(F)cc2)c2sc(N3CCCC3)nc2c1=O)NCc1ccccc1Cl,-4%
19,CC(C)Oc1ccc(C(=O)Nc2cc(=O)n(C)c(=O)n2C)cc1,-9.4%
20,Cc1ccc(NS(=O)(=O)c2ccc(N/N=C/c3ccccc3OCC(=O)O)c([N+](=O)[O-])c2)c(C)c1,active
21,COc1ccc(/C=N/Nc2ccccc2[N+](=O)[O-])c(C(=O)O)c1OC,inactive
22,O=C(Cc1cc(=O)[nH]c(SCc2cccc(Cl)c2)n1)Nc1ccc2c(c1)OCCO2,12%
23,Cc1ccc(S(=O)(=O)c2c(N)n(N=Cc3ccco3)c3nc4ccccc4nc23)cc1,11%
